This excerpt belongs to a sample that is enriched for hits.
T cruzi growth-1: blocks T. cruzi growth in NIH3T3 culture; T. cruzi beta-gal in NIH3T3, GalScreen luminescence, 90 h; inhibition, % at 8.34 µM; 77,000 tested, 5.9% active;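 active = mean inhibition above about 93%, with at least 55% of replicates each passing it, limit read from the data, passing the limit was not always enough; inconclusive = only one of those two conditions holds; inactive = neither condition holds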
C diff HTS: C. difficile growth inhibition. 86,000 tested, 0.25% active. growth activity, negative = inhibition, % at 16 µg/mL (by protocol). Clostridium difficile clinical isolate growth, OD600, 24 h; stronger effect = lower value;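 active = mean growth activity at or below -80% and every replicate also at or below -80%; inconclusive = mean at or below -80% but some replicate above -80%; inactive = mean growth activity above -80%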
T cruzi growth-2: Trypanosoma cruzi proliferation inhibition; shares compounds with T cruzi growth-1; T. cruzi beta-gal in NIH3T3, GalScreen luminescence, 90 h; inhibition, % at 8.35 µM; 5,600 tested, 72% active;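 active = mean replicate inhibition above about 95% and at least 55% of replicates individually reaching it, limit read from the data; inconclusive = only one of the two criteria is met; inactive = neither criterion is met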
T cruzi growth-3: Trypanosoma cruzi proliferation inhibition; shares compounds with T cruzi growth-1; T. cruzi beta-gal in NIH3T3, GalScreen luminescence, 90 h; inhibition, % at 2.09 µM; 5,600 tested, 21% active;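 active = mean inhibition above about 95%, with at least 55% of replicates also reaching it, limit read from the data; inconclusive = meets just one of the two conditions; inactive = meets neither condition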
NIH3T3 tox: cytotoxicity in mouse NIH/3T3 fibroblasts; shares compounds with T cruzi growth-1; NIH/3T3 viability, CellTiter-Glo ATP luminescence, 90 h; cytotoxicity (signal decrease), % at 8.35 µM; 5,600 tested, 14% active; AID 651742;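 active = mean signal decrease across replicates above about 35% based on untreated-well scatter, with enough replicates individually passing, limit read from the data; inconclusive = no rule stated though some were filed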
3T3 cytotox 2: NIH/3T3 (mouse) viability loss | shares compounds with T cruzi growth-1 | 5,600 tested, 56% active | NIH/3T3 viability, CellTiter-Glo ATP luminescence, 90 h | inhibition, % at 24.9 µM;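 active = mean loss of cell viability signal at or above a set limit, and enough replicates individually reaching it; inconclusive = meets only the mean limit or only the replicate share; inactive = meets neither condition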
Each line names hits and unclear results; the compound was inactive in the other large screens (follow-up assays come after a bar, where shown); ! = a repeat was not active.

COc1ccccc1-c1ccc2c(c1)[C@@H]1[C@@H](CCN1S(=O)(=O)c1ccccc1OC)[C@H](CO)N2	none
C[C@H](CO)N1C[C@H](C)[C@@H](CN(C)C(=O)C2CC2)Oc2ncc(C#CCc3ccccc3)cc2C1=O	none (no result: C diff HTS)
COc1cccc(S(=O)(=O)N2CCCCN3[C@H](CO)[C@H](c4ccc(-c5cncnc5)cc4)[C@H]3C2)c1	none
C[C@H]1CN([C@@H](C)CO)C(=O)Cc2cc(NC(=O)Nc3cccc4ccccc34)ccc2O[C@H]1CN(C)Cc1ccc2c(c1)OCO2	none
COC(=O)[C@@H]1[C@@H](CO)[C@@H]2Cn3c(ccc(C4=CCCCC4)c3=O)[C@@H]2N1C(=O)C1CC1	none
COc1ccc(CN(C)C[C@@H]2OCCCC[C@@H](C)Oc3ccc(NS(=O)(=O)c4c(C)noc4C)cc3C(=O)N([C@H](C)CO)C[C@H]2C)cc1	none
C[C@@H]1CN([C@H](C)CO)C(=O)c2cccc(NC(=O)Nc3ccc(C(F)(F)F)cc3)c2O[C@@H]1CN(C)C(=O)Nc1cccc2ccccc12	none
CO[C@H]1CC[C@@H]2CCOc3ccc(C#N)cc3C(=O)N(C)C[C@@H](OC)[C@@H](C)C(=O)N(C)C[C@@H]1O2	none
C[C@H](CO)N1C[C@H](C)[C@@H](CN(C)C)Oc2ncc(C#Cc3ccccc3F)cc2C1=O	none
COc1cccc(C#Cc2ccc([C@H]3[C@@H](C#N)N(C(=O)C4CC4)[C@@H]3CO)cc2)c1	T cruzi growth-1 100 | T cruzi growth-2 99 | T cruzi growth-3 107 | NIH3T3 tox inactive | 3T3 cytotox 2 inactive
C[C@H]1CN([C@@H](C)CO)S(=O)(=O)c2ccc(C3=CCCCC3)cc2O[C@@H]1CN(C)C(=O)c1ccncc1	none
CC(C)C#Cc1ccc2c(c1)O[C@@H](CN(C)C(=O)C1CCCCC1)[C@H](C)CN([C@@H](C)CO)S2(=O)=O	none
C/C=C/c1cnc2c(c1)C(=O)N([C@H](C)CO)C[C@H](C)[C@@H](CN(C)Cc1cccc(C(=O)O)c1)O2	none (no result: T cruzi growth-1)
O=C(C[C@@H]1CC[C@H]2[C@@H](COC[C@@H](O)CN2S(=O)(=O)c2cccc(F)c2)O1)Nc1ccc(-c2ccccc2)cc1	none
C[C@H]1CN([C@@H](C)CO)C(=O)c2cccc(NC(=O)c3cnccn3)c2O[C@@H]1CN(C)Cc1ccc(Cl)c(Cl)c1	T cruzi growth-1 109.0 | T cruzi growth-2 inactive | T cruzi growth-3 inactive | NIH3T3 tox inactive | 3T3 cytotox 2 49.7
O=C(Nc1cc(F)ccc1F)N1CCCCN2[C@H](CO)[C@@H](c3ccc(-c4cccnc4)cc3)[C@H]2C1	none
C[C@@H]1CN([C@@H](C)CO)S(=O)(=O)c2ccc(C#Cc3ccccc3)cc2O[C@@H]1CN(C)C(=O)c1ccccn1	none
C[C@H](CO)N1C[C@H](C)[C@H](CN(C)C(=O)c2ccccn2)Oc2cc(C#Cc3ccc(F)cc3)ccc2S1(=O)=O	T cruzi growth-1 119! | T cruzi growth-2 99 | T cruzi growth-3 inactive | NIH3T3 tox inactive | 3T3 cytotox 2 inactive
N#C[C@@H]1[C@@H](c2ccc(-c3ccncc3)cc2)[C@@H](CO)N1C(=O)Cc1ccccc1	T cruzi growth-1 inconclusive | T cruzi growth-2 inactive | T cruzi growth-3 inactive | NIH3T3 tox inactive | 3T3 cytotox 2 28.4
CC(=O)N1CC2(C1)[C@H](c1ccc(-c3ccc(F)cc3)cc1)[C@@H](CO)N2C(C)=O	none (no result: T cruzi growth-1)
Cc1cccc(S(=O)(=O)N2C[C@@H](O)COC[C@H]3O[C@@H](CC(=O)Nc4ccc(-c5ccccc5)cc4)CC[C@@H]32)c1	T cruzi growth-1 113 | T cruzi growth-2 100 | T cruzi growth-3 inactive | NIH3T3 tox inactive | 3T3 cytotox 2 78
COc1ccc2c3c([nH]c2c1)[C@@H](CO)N(C(=O)CN1CCOCC1)CC31CCN(CC2CCCC2)CC1	none (no result: T cruzi growth-1)
CCCC(=O)Nc1ccc2c(c1)C(=O)N(C)[C@@H]1CC[C@H](CC(=O)NCc3ccccc3Cl)O[C@H]1CO2	none
O=S(=O)(Cc1ccccc1)N1CCCCN2[C@H](CO)[C@H](c3ccc(-c4cccnc4)cc3)[C@H]2C1	T cruzi growth-1 108 | T cruzi growth-2 108 | T cruzi growth-3 inactive | NIH3T3 tox inactive | 3T3 cytotox 2 27
CCCC#Cc1ccc(CC[C@H]2O[C@H]3CC[C@H](CO)O[C@H]3C[C@H]2n2cc(C(C)(C)O)nn2)cc1	none (no result: T cruzi growth-1)

Compound activity: PubChem BioAssay, Broad Institute
